Source: PubChem BioAssay
Calls of active or inactive are those of the source.

How the values were obtained:
Albumin (Bos taurus) = Albumin (Bos taurus) (UniProt P02769); assay: bovine serum albumin binders on microarray, profiling panel, artefact control for SMM control protein annotation, biochemical, small-molecule microarray, Alexa647 label, 635/667 nm fluorescence (AID 1118); settings: BSA-A647 binding, fluorescence 635 nm, higher = more signal;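 also: score merges 667 nm emission intensity and signal-to-noise per printed compound spot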
Albumin (Bos taurus), sequence (P02769 whole entry, looked up): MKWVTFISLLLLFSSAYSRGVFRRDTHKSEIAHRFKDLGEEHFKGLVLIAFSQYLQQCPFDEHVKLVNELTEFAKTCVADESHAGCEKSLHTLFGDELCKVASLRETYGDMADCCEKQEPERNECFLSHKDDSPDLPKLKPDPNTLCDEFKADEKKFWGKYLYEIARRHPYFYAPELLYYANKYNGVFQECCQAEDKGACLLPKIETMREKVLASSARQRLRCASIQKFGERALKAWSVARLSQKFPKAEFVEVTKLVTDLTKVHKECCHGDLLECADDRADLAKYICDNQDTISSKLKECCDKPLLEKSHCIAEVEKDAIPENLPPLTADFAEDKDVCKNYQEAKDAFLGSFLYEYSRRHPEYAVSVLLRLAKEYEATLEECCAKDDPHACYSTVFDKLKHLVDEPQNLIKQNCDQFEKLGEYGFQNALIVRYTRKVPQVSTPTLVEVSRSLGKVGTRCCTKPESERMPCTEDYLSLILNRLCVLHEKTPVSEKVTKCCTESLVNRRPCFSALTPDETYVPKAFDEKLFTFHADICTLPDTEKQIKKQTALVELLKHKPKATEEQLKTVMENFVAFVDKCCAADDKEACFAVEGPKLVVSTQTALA

[1] = small-molecule microarray binders of probe aXIP, primary screen, biochemical, NeuroSMM set, 635/667 nm fluorescence (AID 1119); settings: higher = more signal, called active from +8 up or from −8 down;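 also: probe is the protein aXip251-270 applied at 1 µg/mL to compound-printed slides; binding of probe to printed compounds measured as 667 nm fluorescence plus signal to noise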
[2] = small-molecule binders of probe aNOTCH3, primary screen, biochemical, small-molecule microarray, 635/667 nm fluorescence (AID 1120); settings: higher = more signal;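 also: probe is a biotin-tagged antibody raised against NOTCH3 rather than NOTCH3 protein; score merges spot fluorescence near 667 nm with spot signal to noise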
[3] = small-molecule binders of probe aNOTCH2, primary screen, biochemical, small-molecule microarray, 635/667 nm fluorescence (AID 1121); settings: higher = more signal;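 also: score merges feature fluorescence read at 667 nm with its signal to noise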
[4] = target: Carbonic anhydrase 2 (Homo sapiens) (UniProt P00918); assay: CAII small-molecule binders, profiling panel, biochemical, small-molecule microarray, Alexa647-labelled CAII (AID 1122); settings: CAII-A647 binding fluorescence, higher = more signal
[5] = COS7 lysate on small-molecule microarray, probe aHis, 635 nm (AID 1123); settings: COS7 cell lysate, fluorescence, higher = more signal;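 also: z-score combines 667nm fluorescence intensity with signal-to-noise per printed compound spot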
[6] = compound binding in COS7 lysate, probe aLAP1, primary screen, cell lysate, small-molecule microarray (AID 1124); settings: probe aLAP1, fluorescence, higher = more signal;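 also: lysate comes from COS7 cells expressing LAP1 and is applied at 0.3 µg/mL; score merges spot fluorescence near 667 nm with signal-to-noise over triplicate slides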
Sam68 (KHDRBS1) = assay: Sam68 small-molecule binders, primary screen, biochemical, small-molecule microarray, 635 nm fluorescence (AID 1125); settings: small-molecule microarray binding, higher = more signal;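 also: score merges 667 nm channel intensity with signal to noise over triplicate slides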
[7] = tested on: Chordin-like protein 2 (CHRDL2); assay: CHRDL2 small-molecule binders, primary screen, biochemical, small-molecule microarray, 635 nm fluorescence (AID 1126); settings: small-molecule microarray binding, fluorescence 635 nm; higher = more signal;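 also: printed compound slides probed with Chrdl2 protein at 4 µg/mL for 1 h at 4 C; score merges 667 nm emission intensity with signal to noise over three replicate slides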
[8] = target: Concanavalin-A (Canavalia ensiformis) (UniProt P02866); assay: ConA small-molecule binders, primary screen, artefact control for SMM control protein annotation, biochemical, small-molecule microarray, Alexa647 label, 635 nm (AID 1127); settings: ConA-A647 binding fluorescence, higher = more signal;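 also: z combines 667 nm emission intensity with signal-to-noise across three replicate slides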
Concanavalin-A (Canavalia ensiformis), sequence (P02866 whole entry, looked up): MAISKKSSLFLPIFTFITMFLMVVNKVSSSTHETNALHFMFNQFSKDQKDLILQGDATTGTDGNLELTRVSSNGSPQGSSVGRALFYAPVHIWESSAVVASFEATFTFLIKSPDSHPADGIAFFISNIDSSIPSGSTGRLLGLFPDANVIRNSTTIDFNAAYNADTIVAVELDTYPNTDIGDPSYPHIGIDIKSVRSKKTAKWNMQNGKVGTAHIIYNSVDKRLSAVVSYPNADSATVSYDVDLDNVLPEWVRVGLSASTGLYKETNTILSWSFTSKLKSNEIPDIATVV

[9] = anti-His antibody binders, primary screen, artefact control for SMM control protein annotation, biochemical, small-molecule microarray, 635 nm fluorescence (AID 1128); settings: anti-His Alexa647 antibody binding, higher = more signal;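 also: score merges feature fluorescence with signal-to-noise for each printed compound spot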
[10] = tested on: Human papillomavirus type 1a E7 protein (residues 1-88); assay: HPV1a E7 small-molecule binders, primary screen, biochemical, small-molecule microarray, residues 1-88, 635 nm (AID 1129); settings: small-molecule microarray binding, fluorescence 635 nm; higher = more signal
[11] = target: Focal adhesion kinase 1 (Homo sapiens) (UniProt Q05397); assay: small-molecule microarray binders of FAK, primary screen, biochemical, 635/667 nm fluorescence, BSA, DTT (AID 1130); settings: PTK2 binding, 635 nm fluorescence, higher = more signal;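 also: composite of spot emission at 667 nm and signal to noise over triplicate slides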
Focal adhesion kinase 1 (Homo sapiens), sequence (Q05397 whole entry, looked up): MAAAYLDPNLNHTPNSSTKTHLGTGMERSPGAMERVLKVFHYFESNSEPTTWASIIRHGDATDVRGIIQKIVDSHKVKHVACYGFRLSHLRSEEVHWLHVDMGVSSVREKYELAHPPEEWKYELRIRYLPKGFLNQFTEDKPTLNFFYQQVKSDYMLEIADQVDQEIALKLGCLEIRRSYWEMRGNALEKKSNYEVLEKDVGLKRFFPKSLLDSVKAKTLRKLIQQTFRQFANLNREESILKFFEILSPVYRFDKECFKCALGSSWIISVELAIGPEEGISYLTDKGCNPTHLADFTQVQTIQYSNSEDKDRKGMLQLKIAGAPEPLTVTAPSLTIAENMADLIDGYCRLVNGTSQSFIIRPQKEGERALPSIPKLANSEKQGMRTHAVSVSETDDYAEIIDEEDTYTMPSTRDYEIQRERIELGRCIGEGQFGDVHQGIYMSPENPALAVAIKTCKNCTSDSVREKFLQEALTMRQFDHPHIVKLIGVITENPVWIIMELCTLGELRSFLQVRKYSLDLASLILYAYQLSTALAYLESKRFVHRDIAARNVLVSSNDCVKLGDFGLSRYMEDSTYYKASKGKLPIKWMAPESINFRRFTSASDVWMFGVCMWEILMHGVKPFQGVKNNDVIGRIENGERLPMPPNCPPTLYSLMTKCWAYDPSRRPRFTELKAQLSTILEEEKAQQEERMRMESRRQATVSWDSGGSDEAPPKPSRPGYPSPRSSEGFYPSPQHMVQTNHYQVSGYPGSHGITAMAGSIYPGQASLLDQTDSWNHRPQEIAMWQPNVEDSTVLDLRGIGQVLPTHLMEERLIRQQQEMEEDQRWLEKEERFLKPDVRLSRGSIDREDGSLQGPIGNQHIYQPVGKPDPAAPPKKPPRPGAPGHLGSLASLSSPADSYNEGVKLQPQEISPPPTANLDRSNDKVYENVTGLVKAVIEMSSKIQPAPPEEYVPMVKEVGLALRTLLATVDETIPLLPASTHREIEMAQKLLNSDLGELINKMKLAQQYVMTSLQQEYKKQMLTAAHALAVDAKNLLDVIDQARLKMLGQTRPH

[12] = tested on: Fibrinogen (Alexa647-labelled); assay: fibrinogen binders on compound microarrays, profiling panel, artefact control for SMM control-protein annotation, biochemical, small-molecule microarray, 635/667 nm fluorescence (AID 1131); settings: fibrinogen-A647 binding fluorescence, higher = more signal;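 also: z-score merges 667 nm fluorescence with per-spot signal-to-noise over triplicate slides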
[13] = target: Follistatin (Homo sapiens) (UniProt P19883); assay: follistatin binders on small-molecule microarrays, primary screen, biochemical, small-molecule microarray, 635/667 nm fluorescence (AID 1132); settings: FST binding, 635 nm fluorescence, higher = more signal
Follistatin (Homo sapiens), sequence (P19883 whole entry, looked up): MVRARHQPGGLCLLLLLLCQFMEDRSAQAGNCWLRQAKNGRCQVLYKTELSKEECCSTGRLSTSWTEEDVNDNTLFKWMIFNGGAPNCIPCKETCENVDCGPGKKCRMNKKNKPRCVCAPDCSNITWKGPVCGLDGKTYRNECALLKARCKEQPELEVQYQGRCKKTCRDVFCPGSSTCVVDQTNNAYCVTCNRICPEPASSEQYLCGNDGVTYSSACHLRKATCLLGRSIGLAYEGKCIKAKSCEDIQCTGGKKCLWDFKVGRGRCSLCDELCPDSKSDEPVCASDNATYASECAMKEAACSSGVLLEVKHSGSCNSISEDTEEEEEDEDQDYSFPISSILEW

[14] = target: Fibroblast growth factor 2 (Homo sapiens) (UniProt P09038); assay: FGF2 binders on small-molecule microarrays, primary screen, biochemical, small-molecule microarray, 635/667 nm fluorescence (AID 1133); settings: small-molecule microarray binding, FGF2, fluorescence 635/667; higher = more signal
Fibroblast growth factor 2 (Homo sapiens), sequence (P09038 whole entry, looked up): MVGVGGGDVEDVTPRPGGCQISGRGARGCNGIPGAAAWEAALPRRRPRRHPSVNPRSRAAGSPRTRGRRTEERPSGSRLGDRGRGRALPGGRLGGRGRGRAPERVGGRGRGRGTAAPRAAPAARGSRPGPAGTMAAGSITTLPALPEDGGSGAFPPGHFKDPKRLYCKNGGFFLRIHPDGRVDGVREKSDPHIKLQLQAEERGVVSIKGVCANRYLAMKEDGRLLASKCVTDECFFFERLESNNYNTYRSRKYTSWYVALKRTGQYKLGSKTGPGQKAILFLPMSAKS

[15] = mitochondrial membrane potential change in A549 cells, profiling panel, cell-based, JC-1 fluorescence, basal, 24 h, 100 nL (AID 1138); settings: higher = more signal;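 also: A549 lung adenocarcinoma cells under basal conditions with no added stimulus; test concentration not given here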
Lefty1 = Lefty1 binders on small-molecule microarrays, primary screen, biochemical, small-molecule microarray, 635/667 nm fluorescence (AID 1139); settings: small-molecule microarray binding, fluorescence 635/667; higher = more signal
[16] = tested on: wheat germ agglutinin (Triticum aestivum), Alexa647-labelled; assay: wheat germ agglutinin binders on compound microarrays, profiling panel, artefact control for SMM control-protein annotation, biochemical, small-molecule microarray, 635/667 nm fluorescence (AID 1140); settings: WGA-A647 binding, 635 nm fluorescence, higher = more signal;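 also: score merges 667 nm feature emission with signal to noise over triplicate slides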
[17] = target: Luciferin 4-monooxygenase (Photinus pyralis) (UniProt P08659); assay: firefly luciferase enzyme inhibitors, primary screen, biochemical, luminescence, purified enzyme, 2006 set (AID 1141); settings: SteadyGlo luminescence, 30 min, higher = more signal, called active from +8 up or from −8 down;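 also: cell-free assay with purified firefly luciferase at 100 ng per well in PBS; test concentration not given here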
Luciferin 4-monooxygenase (Photinus pyralis), sequence (P08659 whole entry, looked up): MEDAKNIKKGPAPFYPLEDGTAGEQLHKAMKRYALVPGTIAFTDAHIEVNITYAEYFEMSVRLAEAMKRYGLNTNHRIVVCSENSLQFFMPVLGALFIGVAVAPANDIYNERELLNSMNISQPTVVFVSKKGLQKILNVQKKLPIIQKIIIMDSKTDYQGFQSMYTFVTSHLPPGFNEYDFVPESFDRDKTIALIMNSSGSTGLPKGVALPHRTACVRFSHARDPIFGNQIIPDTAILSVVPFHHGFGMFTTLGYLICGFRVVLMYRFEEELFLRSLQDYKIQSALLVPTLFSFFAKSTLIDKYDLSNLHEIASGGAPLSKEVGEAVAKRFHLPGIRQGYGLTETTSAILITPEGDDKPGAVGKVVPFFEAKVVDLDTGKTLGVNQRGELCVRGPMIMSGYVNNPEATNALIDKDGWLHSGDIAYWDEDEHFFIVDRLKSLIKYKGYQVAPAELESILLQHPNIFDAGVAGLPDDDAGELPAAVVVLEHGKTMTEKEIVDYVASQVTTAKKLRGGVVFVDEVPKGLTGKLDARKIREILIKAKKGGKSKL

SMILES | composite z-score (Albumin (Bos taurus)) | composite Z-score [1] | composite z-score [2] | composite z-score [3] | composite z-score [4] | composite z-score [5] | composite z-score [6] | composite z-score (Sam68 (KHDRBS1)) | composite z-score [7] | composite z-score [8] | composite z-score [9] | composite z-score [10] | composite z-score [11] | composite z-score [12] | composite z-score [13] | composite z-score [14] | z-score [15] | composite z-score (Lefty1) | composite z-score [16] | z-score [17]
CCN1C(=O)[C@H]2[C@H]3[C@H](O)[C@H](O)CC(=NOC(C)CN4CCCc5nc(C)c(C)cc54)[C@@H]3CC[C@H]2C1=O (stereo not given in full) | -0.558 | 0.635 (inactive) | 0.148 | 0.0137 | 0.014 | -0.0995 | 0.284 | 1.05 | 0.893 | -0.471 | -0.245 | 0.509 | 0.335 | 0.116 | 0.703 | 0.462 | 0.623 | 0.737 | -0.393 | 0.126 (inactive)
COC(=O)CC=C[C@@H](C)[C@@H](C=NOC(C)CN1CCCCc2nc(C)c(C)cc21)OC (stereo not given in full) | 0.276 | -0.472 (inactive) | 0.227 | -0.0439 | 0.301 | 0.043 | -0.0856 | 1.28 | 1.29 | 0.235 | 1.4 | 0.981 | 0.847 | 0 | 1.14 | 0.368 | 0.855 | 1.24 | 0.259 | -0.183 (inactive)
CC(C)=NO[C@H](C)c1cn([C@@H]2COC[C@H]2O)nn1 | 0.392 | -0.679 (inactive) | 0.0694 | -0.147 | 0.0793 | 0.0027 | 0.191 | 0.317 | 0.655 | 0.139 | 0.106 | 0.661 | 0.335 | 0.187 | 0.349 | 0.594 | 0.027 | 0.718 | -0.038 | 0.0821 (inactive)
O=C1C[C@@H](O)[C@@H](O)[C@@H]2[C@@H]3C(=O)N(c4ccc(F)cc4F)C(=O)[C@@H]3CC[C@H]12 | 0.422 | -0.0025 (inactive) | 0.0257 | -0.102 | 0.104 | 0.517 | 0.0172 | 0.495 | 0.571 | 0.44 | 0.387 | 0.503 | 0.0336 | 0.428 | 0.549 | 0.401 | -0.834 | 0.645 | 0.304 | -0.211 (inactive)
O=C1[C@H]2[C@H]3[C@H](O)[C@H](O)CC(=NO[C@@H]4O[C@H](CO)[C@@H](O)[C@H](O)[C@H]4O)[C@@H]3CC[C@H]2C(=O)N1c1cccc(Oc2ccccc2)c1 | 0.29 | -0.65 (inactive) | -0.0391 | -0.104 | -0.0428 | 0.109 | 0.106 | 0.324 | 0.775 | 0.588 | 0.13 | 0.542 | 0.0405 | 0.578 | 0.858 | 0.948 | -0.728 | 0.879 | 0.335 | 0.825 (inactive)
COC(=O)C(C(=O)OC)C1CCCC(=O)C1 (stereo not given) | -0.0912 | 0.499 (inactive) | -0.0391 | -0.0694 | 0.381 | 0.214 | -0.205 | -0.0924 | 0.414 | 0.468 | 0.252 | 0.433 | 0.193 | 0.372 | 0.326 | 0.692 | -1.13 | 0.804 | 0.173 | 0.138 (inactive)
CCOC(=O)[C@H](CC(C)C)NC(=O)CCC1CC(OC(=O)NCCc2ccc(F)cc2)CC2(CCCC(COC(=O)NCCOC)O2)O1 (stereo not given in full) | 0.502 | 0.795 (inactive) | -0.0573 | -0.171 | 0.0663 | 0.5 | 0.417 | 1.29 | 0.515 | 0.646 | 0.917 | 1.04 | 0.318 | 0.416 | 0.839 | 1.18 | -0.382 | 0.955 | 0.829 | 0.958 (inactive)
C[C@@H]1CC[C@H]2C(=O)O[C@@H](CN=[N+]=[N-])CN2[C@H]1c1ccc(Br)cc1 | 0.677 | -0.283 (inactive) | -0.0343 | -0.0287 | 0.236 | 1.02 | 0.373 | 1.12 | 0.526 | 1.07 | 2.89 | 1.15 | 0.694 | 0.952 | 0.515 | 0.376 | 0.285 | 0.506 | 0.829 | -1.59 (inactive)
COC(=O)[C@@H]1CC[C@H](C)[C@@H](c2ccc(C)cc2)N1C(=O)c1ccc(C=NOC[C@H]2O[C@H](c3ccccc3)C=C[C@@H]2Oc2ccc(OC)cc2)cc1 | 0.312 | -0.496 (inactive) | 0.0257 | -0.161 | -0.145 | -0.336 | -0.192 | 0.233 | 0.692 | 0.45 | -0.585 | -0.274 | -0.0204 | -0.324 | 0.222 | 0.174 | -0.351 | 0.244 | 0.172 | 1.18 (inactive)
CCOC(=O)NN=C1C[C@@H](O)[C@@H](O)[C@@H]2[C@@H]3C(=O)N(C[C@@H]4CCCO4)C(=O)[C@@H]3CC[C@H]12 | 0.34 | -0.161 (inactive) | -0.0057 | -0.15 | -0.144 | 0.19 | 0.299 | 0.31 | 0.245 | 0.111 | 0.57 | 0.317 | 0.43 | 0.835 | 0.308 | 0.342 | -0.311 | 0.293 | 0.0337 | 0.515 (inactive)
